In the library only some 2.3% were active in any assay of this set; here they are far more common.
CHT inh – inhibits the human high affinity choline transporter; CHT-expressing cells, membrane potential dye, choline response; active compounds read low; AID 488975; hit rate 0.86% among 310,000; Q9GZV3; B-score at 10 µM;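 active = B-score over 3 SD under the library average, and starting fluorescence ratio not unusually high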;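 also: choline stimulus applied at its EC90 after an EC20 pre-addition; B-score computed on integrated fluorescence ratio after choline addition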
ANO1 block – mouse TMEM16A channel inhibition, primary screen | Q8BHY3 | HEK293 TMEM16A/YFP iodide influx fluorescence, ionomycin | hit rate 1.2% among 310,000 | AID 588511 | normalized B-score (activity score, 25-100; higher = stronger inhibition) at 10 µM;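 active = ratio plate-corrected score three or more library SD toward inhibition, starting fluorescence score within five deviations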;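 also: score derived from kinetic fluorescence span divided by baseline fluorescence per well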
TMEM16A act – mouse TMEM16A channel activation, primary screen | AID 623877 | Q8BHY3 | HEK293 TMEM16A/YFP-H148Q/I152L, iodide quench fluorescence; active compounds read low | hit rate 0.3% among 340,000 | B-score at 10 µM;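 active = fluorescence-ratio B-score plate-corrected deviation score at least 3 library SD below zero, with starting fluorescence score within 5 deviations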;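 also: channel opened by trigger with iodide after compound preincubation; score built on the fluorescence ratio of max minus min over baseline; more negative score means more quench and so TMEM16A activation or potentiation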
CHT PAM – human CHT allosteric activation; Q9GZV3; CHT-expressing cells, membrane potential dye, choline EC20; active compounds read high; LV-AA mutant CHT in HEK293 cells; hit rate 0.49% among 310,000; AID 488977; B-score at 10 µM;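 active = initial fluorescence not abnormally high and integrated response B-score, plate-corrected, over 3 SD above library mean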
* hit, by the source's call.

`O=C(Nc1nc(=S)ss1)c1ccc(Cl)cc1Cl` gave CHT inh -9.22*, ANO1 block 100*, TMEM16A act inactive and CHT PAM inactive.
`Cc1cc(C)n2c(SCC(=O)NC3CCCC(C)C3C)nnc2n1` (configuration not stated) gave CHT inh inactive, ANO1 block inactive, TMEM16A act inactive and CHT PAM inactive.
COc1ccc2ccc(=O)oc2c1CC(=O)C(C)C was read as TMEM16A act inactive.
Screening Cc1ccc(S(=O)(=O)/N=C2/NC(=O)/C(=C/c3ccc(Br)o3)S2)cc1 returned CHT inh inactive, ANO1 block 25*, TMEM16A act inactive and CHT PAM inactive.
For O=P(CCCCCCCCCP(=O)(c1ccccc1)c1ccccc1)(c1ccccc1)c1ccccc1 the results were CHT inh inactive, ANO1 block 100*, TMEM16A act inactive and CHT PAM inactive.
Screening CCN1C(c2ccccc2)C(C)C(=O)C(C)C1c1ccccc1 (configuration not stated) returned CHT inh inactive, ANO1 block inactive, TMEM16A act inactive and CHT PAM 8.61*.
Screening O=C(Nc1ccc(C(O)(C(F)(F)F)C(F)(F)F)cc1)c1ccc(Cl)c([N+](=O)[O-])c1 returned CHT inh inactive, ANO1 block 100*, TMEM16A act inactive and CHT PAM inactive.
COc1ccc(-c2n(CC(=O)OC3CC(C)CCC3C(C)C)c3ccccc3[n+]2C)cc1 (configuration not stated) was read as TMEM16A act -6.14*.
O=C(Cc1cccs1)Nn1c(Cc2cccs2)nc2ccccc2c1=O was read as CHT inh -6.74*, ANO1 block inactive, TMEM16A act inactive and CHT PAM inactive.
Screening O=C(N/N=C/c1cc(Br)c(O)c(Br)c1)c1cc2c(ccc3ccccc32)o1 returned CHT inh inactive, ANO1 block 100*, TMEM16A act inactive and CHT PAM inactive.
`CNc1nc(SCc2ccc(C)cc2)nc2c1CCCC2` gave CHT inh inactive, ANO1 block 100*, TMEM16A act inactive and CHT PAM inactive.
Cc1noc(C)c1S(=O)(=O)N1CCCC(C(=O)NCc2ccccc2Cl)C1 (configuration not stated) was read as CHT inh inactive, ANO1 block inactive, TMEM16A act inactive and CHT PAM inactive.
Screening O=C(Nc1cccnc1)Nc1ccccn1 returned CHT inh inactive, ANO1 block inactive, TMEM16A act -6.4* and CHT PAM inactive.
Screening CN(C(=O)COn1nnc2ccc(Cl)cc21)C1CCS(=O)(=O)C1 (configuration not stated) returned TMEM16A act inactive.
Screening COc1ccc(C(=O)COC(=O)Cc2n[nH]c(=O)c3ccccc23)c(OC)c1 returned CHT inh inactive, ANO1 block inactive, TMEM16A act inactive and CHT PAM inactive.
O=C(OC1CCN(c2ncc(C(F)(F)F)cc2Cl)CC1)c1ccc(Cl)cc1 was read as CHT inh inactive, ANO1 block inactive, TMEM16A act inactive and CHT PAM inactive.
Screening CCCCC(CC)C(=O)Oc1ccc(O)c(C(C)(C)C)c1 (configuration not stated) returned CHT inh inactive, ANO1 block 25*, TMEM16A act inactive and CHT PAM inactive.
Screening Cc1ccc(-n2nc3c(=O)n(C(C)C(=O)NCCc4cccs4)nc(C)c3c2C)cc1 (configuration not stated) returned CHT inh -5.54*, ANO1 block inactive, TMEM16A act inactive and CHT PAM inactive.
For CC1Cc2ccccc2N1C(=O)c1cc2cccnc2n(C)c1=O (configuration not stated) the results were CHT inh inactive, ANO1 block inactive, TMEM16A act inactive and CHT PAM inactive.
Screening O=C1c2cccc(OCc3ccc(F)cc3)c2CCN1Cc1ccc(F)cc1 returned CHT inh inactive, ANO1 block 25*, TMEM16A act inactive and CHT PAM inactive.
`Cc1nn(-c2ccccc2)c(C)c1C(=O)OCC(=O)Nc1cccc(S(N)(=O)=O)c1` gave TMEM16A act inactive.
C[C@H](NS(=O)(=O)c1ccc2c(c1)OCCCO2)C(=O)N1CCN(c2ccc(F)cc2)CC1 was read as TMEM16A act inactive.
O=C(NC(=S)Nc1ccccc1O)c1ccc(-c2ccc(Cl)cc2)o1 was read as CHT inh inactive, ANO1 block inactive, TMEM16A act inactive and CHT PAM inactive.

From PubChem
